KAT2A inh – blocks human GCN5L2 histone acetyltransferase | Q92830 | GCN5L2 HAT assay, ThioGlo1 CoA-SH fluorescence | 390,000 tested, 0.21% active | Potency, µM (highest dose often 58.9 µM), actives largely listed as inhibitors
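Preincubate 20nM GCN5L2 with compound 15 min, RT → add 50uM ThioGlo1 + 75uM H3(1-25) + 70uM acetyl-CoA → read fluorescence 0 and 20 min. Primary qHTS; fluorescent artifacts likely.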
GLS inh – inhibitors of human glutaminase (GLS); Potency, µM (titrated, usually from 45.5 µM), usual class: inhibitors; 410,000 tested, 0.21% active; GLS enzymatic activity, qHTS titration
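hKGA in 45 mM KH2PO4 (pH 8.2), 0.02% Tween-20 with compound, then 1mM L-Glutamine (stock as added) plus glutamate oxidase/HRP/Amplex red coupling mix. Fluorescence read initially and after 30 min at RT; signal change reflects glutamate formation.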
Sfp PPTase inh – blocks B. subtilis Sfp PPTase activity; Biochemical Sfp PPTase activity, qHTS; Potency, µM, hits mostly inhibitors; 310,000 tested, 3.5% active; AID 1490;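 also: the enzyme is Sfp with the accession as filed and its product quenches rhodamine fluorescence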
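After 15 min at room temperature with compound, 15 nM Sfp received 5 uM rhodamine-CoA plus 12.5 uM BHQ-2-ybbR (50 mM Hepes pH 7.6, 10 mM MgCl2). Rate came from the fluorescence difference over 30 min, ex 525/em 598 nm.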
VDR inhibitor – blocks the human vitamin D receptor; VDR-SRC2-3 peptide fluorescence polarization, 2 h; P11473; 400,000 tested, 0.93% active; Potency, µM, actives largely listed as inhibitors
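Fluorescence polarization assay of small-molecule disruption of VDR binding to coregulator peptide SRC2-3. Compounds and controls pin-transferred, then read after 2 h incubation at ambient room temperature.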
TrxR1 substrate – substrates of rat thioredoxin reductase 1 | O89049 | purified TrxR1 substrate turnover, NADPH consumption readout | Potency, µM (highest dose often 114 µM) | 390,000 tested, 0.01% active; also: nearly all actives have a fitted effect of over 50% in size
Target sequence (O89049 whole entry, looked up): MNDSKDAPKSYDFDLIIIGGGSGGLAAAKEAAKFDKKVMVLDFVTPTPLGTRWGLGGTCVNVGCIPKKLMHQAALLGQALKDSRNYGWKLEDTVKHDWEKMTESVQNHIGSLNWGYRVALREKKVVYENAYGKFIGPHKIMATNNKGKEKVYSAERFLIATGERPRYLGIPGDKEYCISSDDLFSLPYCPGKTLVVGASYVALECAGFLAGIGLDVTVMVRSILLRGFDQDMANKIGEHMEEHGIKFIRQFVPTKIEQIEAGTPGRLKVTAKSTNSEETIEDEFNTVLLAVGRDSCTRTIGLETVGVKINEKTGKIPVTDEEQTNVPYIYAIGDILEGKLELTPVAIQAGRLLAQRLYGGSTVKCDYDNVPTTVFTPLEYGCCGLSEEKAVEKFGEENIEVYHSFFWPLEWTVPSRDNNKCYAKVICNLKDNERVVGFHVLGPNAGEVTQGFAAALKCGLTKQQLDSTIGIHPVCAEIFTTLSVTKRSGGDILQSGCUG
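Rat TrxR1, dispensed at 90 nM, was prereduced with 400 uM NADPH (final) for 5 min at ~22 deg C, then incubated with compound 15 min before 400 uM selenite. A first-read NADPH fluorescence drop versus no-compound background flagged substrates.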
TrxR1 inh-1 – rat TrxR1 inhibition | O89049 | recombinant rTrxR1, NADPH fluorescence consumption, selenite substrate | Potency, µM (titrated, usually from 114 µM), usual class: inhibitors | 390,000 tested, 1% active; also: nearly all actives have a fitted effect of over 65% in size
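Rat TrxR1 (90 nM in the dispensed reagent) was pre-reduced with 400 uM NADPH for 5 min at room temperature, then incubated with compound for 15 min. After 400 uM selenite was added, NADPH fluorescence (Ex 340/Em 450 nm) was followed for 8 min.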
TRb-SRC2 inh – confirmation of human TRb-SRC2 interaction inhibitors. AlphaScreen TRb LBD-SRC2 peptide binding, luminescence. 30 tested, 50% active. shares compounds with TrxR1 inh-1. Potency, µM; calls by dose curve
HepG2 tox – counter-screen for TRb-SRC2 inhibitors: HepG2 cytotoxicity. AID 2447. shares compounds with TrxR1 inh-1. Potency, µM. HepG2 viability, ATP luminescence (CellTiter-Glo), 72 h. 40 tested, 50% active; calls by dose curve
AR SRC2 FP – disrupts human androgen receptor binding to SRC2 peptide; shares compounds with TrxR1 inh-1; AR-LBD Tx-SRC2-3 fluorescence polarization, 3 h; calls only; 25 tested, under 10 active; call rule not given here
PPARg-DRIP2 inh – disrupts human PPARgamma binding to DRIP-2 peptide; shares compounds with TrxR1 inh-1; PPARg LBD / Texas Red DRIP-2 peptide, fluorescence polarization, 3 h; Potency, µM; 25 tested, under 10 active; calls by dose curve
VDR SRC2 FP – selectivity of TRb-SRC2 inhibitors: human vitamin D receptor-SRC2 inhibition; shares compounds with TrxR1 inh-1; VDR LBD/SRC2-3 peptide, fluorescence polarization, 3 h; Potency, µM; 25 tested, under 10 active; AID 2455; calls by dose curve
GR counterassay – glutathione reductase inhibition, TrxR1 selectivity check. shares compounds with TrxR1 inh-1. purified GR, DTNB reduction absorbance 405 nm kinetic. activity change, negative = inhibition, % at 57.1 µM. 55 tested, under 10 active. AID 652020
TrxR1 inh-2 – validation of rat thioredoxin reductase 1 inhibitors. shares compounds with TrxR1 inh-1. recombinant TrxR1, NADPH fluorescence consumption, selenite substrate. Potency, µM, most hits filed as inhibitors. 55 tested, 50% active. AID 652023
TrxR1 insulin – TrxR1 inhibition in insulin mechanism assay; TrxR1 Trx-coupled insulin reduction, NADPH absorbance 340 nm; Potency, µM; AID 652037; shares compounds with TrxR1 inh-1; 55 tested, 20% active;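 active = compounds with a measured potency under 100 micromolar; inconclusive = filed, but no rule given; inactive = potency at or above that, or unmeasurable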
TrxR1 inh-3 – rat thioredoxin reductase 1 inhibition, DTNB assay; shares compounds with TrxR1 inh-1; purified TrxR1, DTNB reduction, A412; Potency, µM; 55 tested, 90% active; AID 652256;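 active = a half-inhibiting concentration could be measured and was below 100 µM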
Hits are given with their value. This is a sample that favours compounds with a hit; in the whole collection about 3.8% have one here. Unless noted, calls follow the shape of the dose curve; as a rule, active = well fitted curve in the direction sought with a large enough effect; inconclusive = small, poorly fitted or top-dose-only effect, or another doubt; inactive = no such curve, though single readings can be large; an effect the other way counts as inactive or inconclusive.

Results for Cc1ccc(CNC(=O)c2ccc3c(c2)NC(=O)C(CS(=O)(=O)Cc2cccc(F)c2)N3)cc1 (stereo not drawn) ?
KAT2A inh: inactive; GLS inh: inactive; VDR inhibitor: inactive; TrxR1 substrate: inactive; TrxR1 inh-1: inactive

What do the screens show for `O=C(COC(=O)c1cc([N+](=O)[O-])ccc1F)NC1C2CC3CC(C2)CC1C3` (stereo not drawn)?
TRb-SRC2 inh: inactive; HepG2 tox: inactive; AR SRC2 FP: inactive; PPARg-DRIP2 inh: inactive; VDR SRC2 FP: inactive

How did O=C(COC(=O)c1cc([N+](=O)[O-])ccc1Cl)NC1C2CC3CC(C2)CC1C3 (stereo not drawn) do in these assays?
TRb-SRC2 inh: inactive; HepG2 tox: inactive; AR SRC2 FP: inactive; PPARg-DRIP2 inh: inactive; VDR SRC2 FP: inactive

Results for COc1ccc(-c2cc(-n3c(C(F)(F)F)nc4ccccc43)n(CCC#N)n2)cc1 ?
KAT2A inh: inactive; GLS inh: inactive; Sfp PPTase inh: inactive; VDR inhibitor: inactive; TrxR1 substrate: inactive; TrxR1 inh-1: inactive

Results for C[S+](=O)([O-])c1ccc(C(=O)OCC(=O)NC2C3CC4CC(C3)CC2C4)cc1 (stereo not drawn) ?
TRb-SRC2 inh: inactive; HepG2 tox: inactive; AR SRC2 FP: inactive; PPARg-DRIP2 inh: inactive; VDR SRC2 FP: inactive

Results for Cc1cc(C)c2c(-n3cccc3)c(C(=O)NCCCN3CCCCC3C)sc2n1 (stereo not drawn) ?
KAT2A inh: inactive; GLS inh: inactive; VDR inhibitor: inactive; TrxR1 substrate: inactive; TrxR1 inh-1: inactive

Results for O=C(O)CCCC(=O)Nc1ccc(Oc2ncnc3cc(Cl)ccc23)nc1 ?
KAT2A inh: inactive; GLS inh: inactive; Sfp PPTase inh: inactive; VDR inhibitor: inactive; TrxR1 substrate: inactive; TrxR1 inh-1: inactive

How did Oc1cc2c(cc1CN1CCN(c3ncccn3)CC1)OCO2 do in these assays?
KAT2A inh: inactive; GLS inh: inactive; Sfp PPTase inh: inactive; VDR inhibitor: inactive; TrxR1 substrate: inactive; TrxR1 inh-1: 25.1µM; GR counterassay: inactive; TrxR1 inh-2: inconclusive; TrxR1 insulin: inactive; TrxR1 inh-3: inactive

What do the screens show for `COc1ccc(CCC(=O)NCc2cn3ccsc3n2)cc1`?
GLS inh: inactive; VDR inhibitor: inactive; TrxR1 substrate: inactive; TrxR1 inh-1: inactive
